This is a sample that favours compounds with a hit; in the whole collection about 12% have one here.
BAZ2B block = inhibitors of human BAZ2B bromodomain; Potency, µM (highest dose often 114 µM), hits mostly inhibitors; AID 504333; hit rate 4.4% among 360,000; AlphaScreen BAZ2B-H3K14Ac peptide displacement; Q9UIF8; also: nearly all actives have a fitted effect of over 60% in size
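Complex of BAZ2B and biotin-H3K14Ac (50 nM apiece) forms over 30 min at RT, then faces library compounds up to 110 uM for another 30 min; AlphaScreen beads added, 20 min dark incubation, luminescence read.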
Sfp inh = blocks B. subtilis Sfp PPTase activity; Q9F4F7; Biochemical Sfp PPTase activity, qHTS; Potency, µM, most hits filed as inhibitors; hit rate 3.5% among 310,000; AID 1490;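 also: the enzyme is Sfp with the accession as filed and its product quenches rhodamine fluorescence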
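Reaction rates are the 30-min fluorescence difference (ex 525, em 598 nm) in wells containing 15 nM Sfp, 5 uM rhodamine-CoA and 12.5 uM BHQ-2-YbbR at pH 7.6 with 10 mM MgCl2.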
JMJD2A Tudor = JMJD2A Tudor domain (human) inhibition. AID 504339. AlphaScreen JMJD2A-Tudor / H3K4me3 peptide binding. Potency, µM (titrated, usually from 114 µM), hits mostly inhibitors. hit rate 4.4% among 390,000. O75164; also: nearly all actives have a fitted effect of over 50% in size
HP1b binding inh = inhibitors of HP1-beta chromodomain binding to methylated histone tails; AlphaScreen HP1-beta / biotin-H3K9me3 peptide binding; Potency, µM (titrated, usually from 114 µM), hits mostly inhibitors; hit rate 0.56% among 390,000; AID 540317; also: nearly all actives have a fitted effect of over 70% in size
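AlphaScreen: HP1-beta (50 nM) preformed 30 min with biotin-H3(1-18)K9me3 peptide (50 nM) in PBS pH 7.4, 0.01% Tween-20. Compound added for 30 min at RT, then streptavidin donor/nickel chelate acceptor beads (10 ug/mL) for 30 min.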
G9a inh = G9a (human) methyltransferase inhibition; G9a H3K9 monomethylation, AlphaScreen, 2 h; Potency, µM (top dose mostly 102 µM), usual class: inhibitors; hit rate 8.8% among 350,000; AID 504332; also: nearly all actives have a fitted effect of over 75% in size
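Using a bead-based AlphaScreen, monomethylated H3K9 product from 2 h room-temperature reactions (G9a 20 nM, peptide 500 nM, SAM 20 uM) was detected with 0.5 ug/mL rabbit anti-H3K9me1 antibody.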
L3MBTL1 inh = L3MBTL1 (human) inhibition. AlphaScreen L3MBTL1–H3K9me1 peptide binding. Potency, µM (top dose mostly 57.1 µM), most hits filed as inhibitors. hit rate 0.66% among 230,000; also: nearly all actives have a fitted effect of over 60% in size
Target sequence (Q9Y468 whole entry, looked up): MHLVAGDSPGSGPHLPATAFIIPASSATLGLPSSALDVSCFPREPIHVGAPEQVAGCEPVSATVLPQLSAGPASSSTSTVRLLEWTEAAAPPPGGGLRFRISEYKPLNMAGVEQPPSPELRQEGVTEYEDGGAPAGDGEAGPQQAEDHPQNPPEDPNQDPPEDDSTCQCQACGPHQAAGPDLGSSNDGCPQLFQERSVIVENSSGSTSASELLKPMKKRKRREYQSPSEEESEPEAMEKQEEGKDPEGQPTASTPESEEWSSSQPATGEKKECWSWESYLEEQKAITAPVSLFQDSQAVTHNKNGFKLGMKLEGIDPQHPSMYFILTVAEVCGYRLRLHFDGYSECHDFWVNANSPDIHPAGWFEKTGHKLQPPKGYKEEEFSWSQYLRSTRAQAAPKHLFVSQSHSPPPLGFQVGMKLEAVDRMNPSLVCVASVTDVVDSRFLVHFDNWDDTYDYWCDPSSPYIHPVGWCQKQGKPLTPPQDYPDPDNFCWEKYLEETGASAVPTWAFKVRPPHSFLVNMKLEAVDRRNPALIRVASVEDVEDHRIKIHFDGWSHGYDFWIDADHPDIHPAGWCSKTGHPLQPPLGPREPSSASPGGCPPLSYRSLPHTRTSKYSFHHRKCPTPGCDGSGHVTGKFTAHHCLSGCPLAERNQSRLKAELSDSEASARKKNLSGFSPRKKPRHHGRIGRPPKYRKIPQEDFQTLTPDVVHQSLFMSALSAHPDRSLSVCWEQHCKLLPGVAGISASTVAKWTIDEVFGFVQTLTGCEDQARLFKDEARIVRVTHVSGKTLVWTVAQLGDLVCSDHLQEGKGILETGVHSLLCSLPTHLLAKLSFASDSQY
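Displacement of a biotinylated histone H3(1-15) peptide monomethylated at Lys9 (75 nM) from L3MBTL1 (50 nM) was measured by AlphaScreen after a 30 min room-temperature compound incubation; cefsulodin titration served as intraplate control.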
Numbers stand for hits; . = inactive; ? = inconclusive; / = not tested or not shown; ! = a repeat was not active; [ ] = another dose, or the depositor's remark. Calls follow the shape of the dose curve; as a rule, active = well fitted curve in the direction sought with a large enough effect; inconclusive = small, poorly fitted or top-dose-only effect, or another doubt; inactive = no such curve, though single readings can be large; an effect the other way counts as inactive or inconclusive.

SMILES | BAZ2B block | Sfp inh | JMJD2A Tudor | HP1b binding inh | G9a inh | L3MBTL1 inh
CCOP1(=S)Oc2cc3c(cc2C(C(=O)OC)(C(F)(F)F)O1)OCO3 (stereo unspecified) | . | 25µM | ? | ? | ? | /
NCc1cccnc1 | / | . | / | / | .[12.7 µM] | /
O=C(c1ccccc1)N1CCC2(CC1)OCCO2 | . | . | . | . | / | .
CSc1ncc(/C=C2/C(=O)NC(=O)N(c3ccc(Cl)cc3)C2=O)cn1 | . | 56µM | ? | . | 8.9µM | /
C#CCOc1ccc2c(c1)c(C(C)=O)c(C)n2Cc1ccccc1 | . | . | . | . | . | .
CN(C)C(=S)SSC(=S)N(C)C | . | 3.5µM! | . | . | 1.3µM | .
CCN(CC)CCOC(=O)C(C)(c1ccccc1)c1ccccc1 | / | . | / | / | .[12.7 µM] | /
CC12CCC3C4CCC(=O)C(O)=C4CCC3C1CCC2OC(=O)CCC1CCCC1 (stereo unspecified) | / | . | / | / | .[12.7 µM] | /
CCN1C(=O)NC(=O)/C(=C\c2cn(CC(=O)N3CCCCC3)c3ccccc23)C1=O | . | . | . | . | . | /
CC1=NN(c2ccccc2)C(=O)/C1=C/c1c(O)[nH]c(=S)[nH]c1=O | ? | 50µM | 79µM | . | ? | .
CC(=O)c1c(C)n(Cc2ccccc2Cl)c2ccc(O)cc12 | . | . | . | . | / | .
Cc1cc(/C=C2\C(=O)NC(=O)N(c3ccc(Cl)cc3)C2=O)c(C)n1C | . | . | . | . | / | .
CC1(c2ccc(Cl)cc2Cl)OCC(Cn2cncn2)O1 (stereo unspecified) | 71µM | . | . | . | ? | .
COc1ccc(OC)c(C(Nc2ccccc2)P(=O)(OC(C)C)OC(C)C)c1 (stereo unspecified) | . | . | . | . | ? | .
CCC(C)N1CCN(C(=O)COc2ccc3ccccc3c2)CC1 (stereo unspecified) | 17.8µM | . | 2.82µM | 50.1µM | 1.78µM | /
CCC(=O)N1CCN(c2cc3c(cc2F)c(=O)c(C(=O)O)cn3CC)CC1 | / | / | 6.31µM | . | / | /
O=c1c2ccccc2cnn1Cc1n[nH]c(=S)n1C1CC2CCC1C2 (stereo unspecified) | . | . | 3.2µM | . | . | .
CC1=C(O)C(=O)C=C2C1=CC=C1C2(C)CCC2(C)C3CC(C)(C(=O)O)CCC3(C)CCC12C (stereo unspecified) | / | / | 20µM | ? | / | /
CC[C@H](C)C(=O)O[C@@H]1[C@H](O)[C@@H]2[C@H](CN3C[C@@H](C)CC[C@@H]3[C@@]2(C)O)[C@@H]2C[C@@]34O[C@@]5(O)[C@@H](OC(=O)[C@](C)(O)CC)CC[C@@]3(C)[C@H]5[C@H](OC(C)=O)[C@@H](OC(C)=O)[C@H]4[C@]12O | / | . | / | / | .[21.5 µM] | /
Cc1cccc(OCC(=O)N2CCN(Cc3cccnc3)CC2)c1 | ? | . | 2.8µM | ? | . | .
Cc1ccc(N2C(=O)NC(=O)/C(=C/c3cnn(-c4ccc(C)cc4)c3)C2=O)cc1 | . | . | . | . | 3.5µM | .
COc1cc2c(cc1OC)C(C)NCC2 (stereo unspecified) | . | . | . | . | . | .
NNCc1ccccc1 | / | . | 20µM | . | .[2.33 µM] | /
COP(=O)(OC)C1(O)C(=O)Nc2ccc(Br)cc21 (stereo unspecified) | . | . | . | . | 8.9µM | .
CCCOc1ccc(N2C(=O)CC(N3CC=C(c4ccccc4)CC3)C2=O)cc1 (stereo unspecified) | . | . | . | . | ? | .[11.4 µM]
SMILES | BAZ2B block | Sfp inh | JMJD2A Tudor | HP1b binding inh | G9a inh | L3MBTL1 inh
O=c1oc2ccccc2c(O)c1C(c1ccc([N+](=O)[O-])cc1)c1c(O)c2ccccc2oc1=O | 56µM | . | ? | . | 40µM | ?
CCOC(=O)c1ncn2c1CN(C)C(=O)c1cc(N=[N+]=[N-])ccc1-2 | / | . | / | / | / | /
Cn1cccc1/C=C1/C(=O)NC(=S)N(Cc2ccc(F)cc2)C1=O | 25µM | ? | 45µM | 35µM | 10µM | /
CCCCn1c(-c2ccoc2C)n[nH]c1=S | . | . | 7.9µM | . | 4µM | .
CC1=Nc2ccccc2/C1=C/c1c(O)[nH]c(=O)[nH]c1=O | ? | . | . | . | 79µM | .
CCN1C(=O)C(=C2C=C(C)OC(C)=C2)C(=O)N(CC)C1=S | . | . | . | . | . | .
CN1CCc2nc3sc(C#N)c(N)c3c(-c3cccs3)c2C1 | ? | 50µM | . | . | ? | /

Source: PubChem BioAssay
